Measured values as given in PubChem BioAssay (NCATS).
Where “and” joins values, the source holds several entries; their conditions need not be identical. Equal values may be shown once. Inconclusive results are not listed. Some compounds were tested as several samples or in several runs, with calls that do not always agree. Calls of active or inactive are those of the source. Unless noted, calls follow the shape of the dose curve; as a rule, active = well fitted curve in the direction sought with a large enough effect; inconclusive = small, poorly fitted or top-dose-only effect, or another doubt; inactive = no such curve, though single readings can be large; an effect the other way counts as inactive or inconclusive.

target: Cytochrome P450 3A4 (Homo sapiens) (UniProt P08684); assay: qHTS Assay for Inhibitors and Substrates of Cytochrome P450 3A4 (AID 884); settings: recombinant CYP3A4, Luciferin-PPXE luminescence; series mostly up to 57.1 µM; activity change, negative = inhibition: at the top concentration; also: nearly all actives have a fitted effect of over 50% in size; also: potency is read from the fitted curve at half-maximal effect; as to activity change, negative = inhibition: % is scaled to controls: 0 for no effect and ±100 for the full control effect
Outline: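 Luminescent readout of luciferin produced by CYP3A4 (20 nM) dealkylation of Luciferin-PPXE, 25 uM (its KM). NADPH-driven reaction ran 60 min at RT after 10 min compound preincubation; data scaled to 57 uM ketoconazole as 100% inhibition.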

Cytochrome P450 3A4 (Homo sapiens), sequence (P08684 whole entry, looked up): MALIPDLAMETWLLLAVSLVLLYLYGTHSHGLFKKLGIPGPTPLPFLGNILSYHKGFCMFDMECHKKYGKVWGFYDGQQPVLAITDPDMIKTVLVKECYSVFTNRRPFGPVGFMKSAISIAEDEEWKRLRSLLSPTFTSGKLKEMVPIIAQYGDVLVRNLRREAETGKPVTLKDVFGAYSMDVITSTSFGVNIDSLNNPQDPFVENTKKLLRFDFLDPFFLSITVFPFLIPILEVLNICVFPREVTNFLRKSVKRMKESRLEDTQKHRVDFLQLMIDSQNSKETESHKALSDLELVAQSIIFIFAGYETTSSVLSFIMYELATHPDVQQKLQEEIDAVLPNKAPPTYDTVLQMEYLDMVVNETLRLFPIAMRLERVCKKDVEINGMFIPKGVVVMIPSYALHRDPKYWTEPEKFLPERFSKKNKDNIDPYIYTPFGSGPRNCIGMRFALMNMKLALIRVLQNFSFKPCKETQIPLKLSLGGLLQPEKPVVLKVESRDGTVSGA

| SMILES | activity change, negative = inhibition | Potency |
| --- | --- | --- |
| CCCOc1ccc2nc(NC(=O)OC)[nH]c2c1 | -9.87% (inactive) |  |
| Cc1ncc([N+](=O)[O-])n1CC(C)O (centres undefined) | -9.63% (inactive) |  |
| Nc1nc(Cl)nc2c1ncn2[C@H]1C[C@H](O)[C@@H](CO)O1 | -2.46% (inactive) |  |
| O=C(c1ccccc1)c1ccc2n1CCC2C(=O)O (centres undefined) | -13.5% (inactive) |  |
| Cc1cc2cc3c(C)cc(=O)oc3c(C)c2o1 |  | 3.98 µM (active) |
| O=C1c2ccccc2-c2n[nH]c3cccc1c23 |  | 3.98 µM (active) |

target: Cytochrome P450 3A4 (Homo sapiens) (UniProt P08684); assay: qHTS Assay for Activators of Cytochrome P450 3A4 (AID 885); settings: recombinant CYP3A4, Luciferin-PPXE luminescence, 60 min; series mostly up to 57.1 µM; activity change, positive = activation: at the top concentration; also: nearly all actives have a fitted effect of over 65% in size
Outline: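 CYP3A4 activity: Luciferin-PPXE O-dealkylation, 25uM substrate, 200mM KPO4, RT throughout. Read-out is luciferase luminescence; higher values reflect activation.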

| SMILES | activity change, positive = activation | outcome |
| --- | --- | --- |
| O=C1c2c(O)cc(O)cc2OC(c2ccc(O)c(O)c2)C1O (centres undefined) | -37.2% (inactive) |  |
| NNc1nncc2ccccc12 |  | inactive |
| C[C@@H](N)C1CCC(C(=O)Nc2ccncc2)CC1 (some centres undefined) | -70.8% (inactive) |  |
| Cc1cccc(CN2CCN(C(c3ccccc3)c3ccc(Cl)cc3)CC2)c1 (centres undefined) | -83.4% (inactive) |  |
| Cc1c(OCC(F)(F)F)ccnc1CS(=O)c1nc2ccccc2[nH]1 (centres undefined) | -102% (inactive) |  |
| COC(=O)C1=C(C)NC(C)=C(C(=O)OC(C)C)C1c1cccc2nonc12 (centres undefined) | -63.9% (inactive) |  |
| CCOC(=O)C1=C(O)C(=O)N(Cc2ccccc2)C1 | -57.9% (inactive) |  |
| CC1(C)NC(=O)N(c2ccc([N+](=O)[O-])c(C(F)(F)F)c2)C1=O | -45.2% (inactive) |  |
| Cc1cc2cc3c(C)cc(=O)oc3c(C)c2o1 |  | inactive |
| O=C1c2ccccc2-c2n[nH]c3cccc1c23 | -89.3% (inactive) |  |

target: Cytochrome P450 2D6 (Homo sapiens) (UniProt P10635); assay: qHTS Assay for Inhibitors and Substrates of Cytochrome P450 2D6 (AID 891); settings: recombinant CYP2D6, luciferin-ME EGE luminescence; series mostly up to 57.1 µM; activity change, negative = inhibition: at the top concentration; also: nearly all actives have a fitted effect of over 60% in size; also: potency is read from the fitted curve at half-maximal effect;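 as to activity change, negative = inhibition: luciferin methyl ether substrate demethylated by CYP2D6 with NADPH regeneration; % is scaled to controls: 0 for no effect and ±100 for the full control effect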
Outline: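 Luminescent read-out of luciferin formed by 5 nM human CYP2D6 demethylating 30 uM Luciferin-ME EGE (Km level) over 60 min at room temperature after NADPH regeneration addition. Data normalized to full inhibition by 1.43 uM quinidine.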

Cytochrome P450 2D6 (Homo sapiens), sequence (P10635 whole entry, looked up): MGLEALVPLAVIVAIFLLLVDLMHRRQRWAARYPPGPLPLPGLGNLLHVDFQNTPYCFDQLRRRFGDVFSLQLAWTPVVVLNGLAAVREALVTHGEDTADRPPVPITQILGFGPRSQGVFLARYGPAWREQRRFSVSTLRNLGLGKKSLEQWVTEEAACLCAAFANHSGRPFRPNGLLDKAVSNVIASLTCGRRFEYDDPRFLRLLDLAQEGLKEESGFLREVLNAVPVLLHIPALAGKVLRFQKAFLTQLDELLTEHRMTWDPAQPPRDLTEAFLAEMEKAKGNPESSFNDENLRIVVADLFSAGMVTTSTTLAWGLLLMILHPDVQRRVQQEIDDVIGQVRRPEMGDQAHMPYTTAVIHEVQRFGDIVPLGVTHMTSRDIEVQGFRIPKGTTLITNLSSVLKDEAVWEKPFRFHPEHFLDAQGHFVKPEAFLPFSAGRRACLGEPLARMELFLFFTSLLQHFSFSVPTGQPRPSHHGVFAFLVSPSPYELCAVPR

| SMILES | Potency | activity change, negative = inhibition |
| --- | --- | --- |
| CN1CCC(=C2c3ccccc3CCc3sccc32)CC1 | 1.26 µM (active) |  |
| CC1(C)NC(=O)N(c2ccc([N+](=O)[O-])c(C(F)(F)F)c2)C1=O |  | 2.77% (inactive) |
| O=C1c2ccccc2-c2n[nH]c3cccc1c23 | inactive and 398 nM (active) |  |

tested on: not listed separately; assay: qHTS Assay for Identification of Small Molecule Antagonists for NFkB Signaling Pathway (AID 895; active = well fitted inhibition curve with a large enough effect in the signal ratio, with a control signal flat, not every such curve was filed as active; the % refers to the signal ratio; also: % is scaled to controls: 0 for no effect and ±100 for the full control effect); settings: NFkB beta-lactamase reporter cells, FRET ratio 460/530, stimulated with 10 pM TNF alpha; series mostly up to 38.3 µM; activity change, negative = inhibition: at the top concentration
Outline: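 NFkB-bla ME-180 cervical carcinoma cells with beta-lactamase reporter under NFkB response element; compounds added, then TNF alpha at 10 pM final (EC50), 5 h at 37 C. LiveBLAzer substrate 2 h, room temperature; emission 460/530 nm at 405 nm excitation.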

| SMILES | activity change, negative = inhibition |
| --- | --- |
| NNc1nncc2ccccc12 | -8.27% (inactive) |
| COc1ccc2cc([C@H](C)C(=O)O)ccc2c1 | -11.3% (inactive) |
| O=c1ccc2ccc(O)c(O)c2o1 | -5.71% (inactive) |

target: Cytochrome P450 2C19 (Homo sapiens) (UniProt P33261); assay: qHTS Assay for Inhibitors and Substrates of Cytochrome P450 2C19 (AID 899); settings: recombinant CYP2C19, luciferin-H EGE luminescence; series mostly up to 57.1 µM; activity, negative = inhibition: at the top concentration; also: nearly all actives have a fitted effect of over 60% in size; also: potency is read from the fitted curve at half-maximal effect; as to activity, negative = inhibition: % is scaled to controls: 0 for no effect and ±100 for the full control effect
Outline: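 NADPH-dependent conversion of Luciferin-H EGE (10uM, at KM) by 5nM enzyme in 50mM KPO4, 60 min at 37C following 10 min compound preincubation. Stopped with luciferin detection buffer; luminescence read after 20 min.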

Cytochrome P450 2C19 (Homo sapiens), sequence (P33261 whole entry, looked up): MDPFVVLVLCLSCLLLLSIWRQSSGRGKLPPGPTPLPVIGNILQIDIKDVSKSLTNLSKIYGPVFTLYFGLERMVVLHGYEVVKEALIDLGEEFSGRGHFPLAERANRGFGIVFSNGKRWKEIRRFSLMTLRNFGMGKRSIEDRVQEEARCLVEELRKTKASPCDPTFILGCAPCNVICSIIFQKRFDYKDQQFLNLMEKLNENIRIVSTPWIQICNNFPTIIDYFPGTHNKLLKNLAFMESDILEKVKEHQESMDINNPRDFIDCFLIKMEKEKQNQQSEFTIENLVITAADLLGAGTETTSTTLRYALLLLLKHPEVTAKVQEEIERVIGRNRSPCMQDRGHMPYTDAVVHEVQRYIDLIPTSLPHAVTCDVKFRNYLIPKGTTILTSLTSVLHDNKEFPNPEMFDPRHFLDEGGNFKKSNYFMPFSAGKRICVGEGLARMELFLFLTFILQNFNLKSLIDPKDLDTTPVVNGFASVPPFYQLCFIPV

| SMILES | Potency | activity, negative = inhibition |
| --- | --- | --- |
| Cc1c(OCC(F)(F)F)ccnc1CS(=O)c1nc2ccccc2[nH]1 (centres undefined) | 1.26 µM (active) |  |
| O=C(NCCO[N+](=O)[O-])c1cccnc1 | 3.98 µM (active) |  |
| CC1(C)NC(=O)N(c2ccc([N+](=O)[O-])c(C(F)(F)F)c2)C1=O | 7.94 µM (active) and 126 nM (active) and 251 nM (active) |  |
| O=C1c2ccccc2-c2n[nH]c3cccc1c23 |  | -45.8% (inactive) |

tested on: not listed separately; assay: Confirmation and Secondary Assay for Modulators of Hemoglobin Beta Chain Splicing at IVS2 654 locus (AID 910); settings: HeLa EGFP-654 splicing reporter, GFP fluorescence, 48 h; series mostly up to 46.1 µM; activation (splicing correction): at the top concentration;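 also: per-well total GFP intensity by laser scanning cytometry after 2-day treatment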;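 also: potency is read from the fitted curve at half-maximal effect; potency of activators that raise GFP signal by restoring correct splicing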; as to activation (splicing correction): % of control where 0% means no effect
Outline: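 HeLa cells stably carrying EGFP interrupted by mutant beta-globin IVS2-654 intron (CMV-driven) were treated with compound for 2 days at 37C; corrected splicing was scored as total peak GFP intensity per well (488 nm excitation, 500-520 nm emission).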

| SMILES | activation (splicing correction) | Potency |
| --- | --- | --- |
| O=C(O)c1cn(-c2ccc(F)cc2)c2cc(N3CCNCC3)c(F)cc2c1=O | -2.67% (inactive) |  |
| O=C(NC(Cc1cc(=O)[nH]c2ccccc12)C(=O)O)c1ccc(Cl)cc1 (centres undefined) | 8.48% (inactive) |  |
| CN(C)CCc1c[nH]c2ccc(Cn3cncn3)cc12 | 2.93% [at 38.3 µM] (inactive) |  |
| O=c1oc2cc(O)ccc2s1 | -1.03% (inactive) |  |
| NNc1nncc2ccccc12 | -1.14% (inactive) |  |
| O=C(O)c1cc(=O)c2c(OCC(O)COc3cccc4oc(C(=O)O)cc(=O)c34)cccc2o1 | 0.582% (inactive) |  |
| Cc1cccc(CN2CCN(C(c3ccccc3)c3ccc(Cl)cc3)CC2)c1 (centres undefined) | -7.37% (inactive) |  |
| S=c1nc[nH]c2nc[nH]c12 |  | 3.16 µM (active) |
| CC1Cc2ccccc2N1NC(=O)c1ccc(Cl)c(S(N)(=O)=O)c1 (centres undefined) | 2.85% (inactive) |  |
| CN1C(C(=O)Nc2ccccn2)=C(O)c2sccc2S1(=O)=O | 0.295% (inactive) |  |
| Cc1cc(C2CCCCC2)n(O)c(=O)c1 | -7.41% (inactive) |  |
| Cc1ccc(S(=O)(=O)NC(=O)NN2CC3CCCC3C2)cc1 (centres undefined) |  | inactive |
| Cc1c(OCC(F)(F)F)ccnc1CS(=O)c1nc2ccccc2[nH]1 (centres undefined) | -10.2% (inactive) |  |
| CCN(CCO)CCCC(C)Nc1ccnc2cc(Cl)ccc12 (centres undefined) | 5.71% (inactive) |  |
| Cc1cc2c(s1)Nc1ccccc1N=C2N1CCN(C)CC1 | 6.71% (inactive) |  |
| CCCOc1ccc2nc(NC(=O)OC)[nH]c2c1 | 0.918% (inactive) |  |
| Cc1ncc([N+](=O)[O-])n1CC(C)O (centres undefined) | 6.06% (inactive) |  |
| Nc1nc(Cl)nc2c1ncn2[C@H]1C[C@H](O)[C@@H](CO)O1 |  | inactive |
| CN1CCC(=C2c3ccccc3CCc3sccc32)CC1 | 2.92% (inactive) |  |
| O=C(c1ccccc1)c1ccc2n1CCC2C(=O)O (centres undefined) | 0.747% (inactive) |  |
| Nc1cc(C(Cl)=C(Cl)Cl)c(S(N)(=O)=O)cc1S(N)(=O)=O | 9.54% (inactive) |  |
| CC1(C)NC(=O)N(c2ccc([N+](=O)[O-])c(C(F)(F)F)c2)C1=O | -7.77% (inactive) |  |
| Cc1cc2cc3c(C)cc(=O)oc3c(C)c2o1 | 4.33% (inactive) |  |
